Measured values reported in the supplement of paper PMC9694430.

Experiments:
Assay in all cases: thermal shift delta Tm vs DMSO control; higher = stronger stabilization (binding)
Conditions in all cases: 12.5 µM; protein concentration 2 µM
LOC_OS01G57100-cb003 = system: LOC_OS01G57100-cb003
Outline: (§1)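 Heating from 25°C to 95°C at 0.05°C/s, fluorescence was recorded for 19.5 μl wells of 2 μM E. coli-expressed, purified rice kinase domain in 100 mM potassium phosphate pH 7.5, 150 mM NaCl, 10% glycerol and 5 × SYPRO Orange with compound in DMSO. Boltzmann fits gave melting temperatures for this differential scanning fluorimetry assay. The shift reported is the mean of three replicates against the DMSO-only protein.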

LOC_OS01G60330-cb001 = system: LOC_OS01G60330-cb001
Outline: as §1

LOC_OS01G60700-cb002 = system: LOC_OS01G60700-cb002
Outline: as §1

LOC_OS01G63280-cb003 = system: LOC_OS01G63280-cb003
Outline: as §1

LOC_OS01G67340-cb003 = system: LOC_OS01G67340-cb003
Outline: as §1

LOC_OS01G70970-cb002 = system: LOC_OS01G70970-cb002
Outline: as §1

LOC_OS02G07810-cb001 = system: LOC_OS02G07810-cb001
Outline: as §1

LOC_OS02G08530-cb003 = system: LOC_OS02G08530-cb003
Outline: as §1

LOC_OS02G14120-cb001 = system: LOC_OS02G14120-cb001
Outline: as §1

LOC_OS02G17970-cb001 = system: LOC_OS02G17970-cb001
Outline: as §1

LOC_OS02G45750-cb003 = system: LOC_OS02G45750-cb003
Outline: as §1

LOC_OS02G54510-cb004 = system: LOC_OS02G54510-cb004
Outline: as §1

LOC_OS03G04050-cb001 = system: LOC_OS03G04050-cb001
Outline: as §1

LOC_OS03G12390-cb001 = system: LOC_OS03G12390-cb001
Outline: as §1

LOC_OS03G27990-cb004 = system: LOC_OS03G27990-cb004
Outline: as §1

LOC_OS03G50450-cb001 = system: LOC_OS03G50450-cb001
Outline: as §1

LOC_OS03G50810-cb003 = system: LOC_OS03G50810-cb003
Outline: as §1

LOC_OS04G35114-cb001 = system: LOC_OS04G35114-cb001
Outline: as §1

LOC_OS04G38480-cb003 = system: T1, LOC_OS04G38480-cb003
T1 sequence (whole entry): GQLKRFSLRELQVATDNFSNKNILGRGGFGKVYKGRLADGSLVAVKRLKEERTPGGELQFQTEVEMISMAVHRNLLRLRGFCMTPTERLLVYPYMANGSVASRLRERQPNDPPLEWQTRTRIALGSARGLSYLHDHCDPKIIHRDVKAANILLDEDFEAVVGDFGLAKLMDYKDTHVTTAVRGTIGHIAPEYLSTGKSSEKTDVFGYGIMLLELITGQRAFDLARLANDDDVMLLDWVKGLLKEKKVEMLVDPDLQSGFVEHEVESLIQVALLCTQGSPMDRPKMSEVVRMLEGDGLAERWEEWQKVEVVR
Outline: as §1

LOC_OS04G41100-cb001 = system: T2, LOC_OS04G41100-cb001
T2 sequence (whole entry): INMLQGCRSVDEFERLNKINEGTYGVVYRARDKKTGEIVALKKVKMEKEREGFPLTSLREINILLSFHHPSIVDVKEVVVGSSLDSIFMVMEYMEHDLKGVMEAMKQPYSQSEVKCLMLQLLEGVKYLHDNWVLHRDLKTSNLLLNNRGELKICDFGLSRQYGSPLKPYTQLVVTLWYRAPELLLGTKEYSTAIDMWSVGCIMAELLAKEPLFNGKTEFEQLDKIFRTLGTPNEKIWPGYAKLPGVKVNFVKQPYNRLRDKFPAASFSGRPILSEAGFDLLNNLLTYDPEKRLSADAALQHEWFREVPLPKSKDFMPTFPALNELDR
Outline: as §1
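Note: purified Escherichia coli-expressed rice kinase domain construct.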

Row | SMILES | thermal shift delta Tm (LOC_OS01G57100-cb003) [°C] | thermal shift delta Tm (LOC_OS01G60330-cb001) [°C] | thermal shift delta Tm (LOC_OS01G60700-cb002) [°C] | thermal shift delta Tm (LOC_OS01G63280-cb003) [°C] | thermal shift delta Tm (LOC_OS01G67340-cb003) [°C] | thermal shift delta Tm (LOC_OS01G70970-cb002) [°C] | thermal shift delta Tm (LOC_OS02G07810-cb001) [°C] | thermal shift delta Tm (LOC_OS02G08530-cb003) [°C] | thermal shift delta Tm (LOC_OS02G14120-cb001) [°C] | thermal shift delta Tm (LOC_OS02G17970-cb001) [°C] | thermal shift delta Tm (LOC_OS02G45750-cb003) [°C] | thermal shift delta Tm (LOC_OS02G54510-cb004) [°C] | thermal shift delta Tm (LOC_OS03G04050-cb001) [°C] | thermal shift delta Tm (LOC_OS03G12390-cb001) [°C] | thermal shift delta Tm (LOC_OS03G27990-cb004) [°C] | thermal shift delta Tm (LOC_OS03G50450-cb001) [°C] | thermal shift delta Tm (LOC_OS03G50810-cb003) [°C] | thermal shift delta Tm (LOC_OS04G35114-cb001) [°C] | thermal shift delta Tm (LOC_OS04G38480-cb003) [°C] | thermal shift delta Tm (LOC_OS04G41100-cb001) [°C]
1 | CC(C)(O)CC(=O)NCCn1ccc2ncnc(Nc3ccc(Oc4cccc(C(F)(F)F)c4)c(Cl)c3)c21 | 2.91 | 5.27 | 0.11 | 1.26 | 1.33 | 1.03 | 1.53 | 0.93 | 1.51 | 0.83 | 0.62 | -0.25 | 0.51 | 1.74 | 0.47 | 0.94 | 1.03 | 0.12 | 1.78 | 0.52
2 | O=c1sn(-c2cccc3ccccc23)c(=O)n1Cc1ccccc1 [Tideglusib] | 1.25 | 0.51 | 1.08 | 0.25 | 0.24 | -0.22 | 0.81 | 0.5 | -0.01 | 1.3 | 0 | 0.35 | 0.13 | -1.57 | 0.89 | 0.32 | -0.5 | 2.38 | 0.78 | 0.34
3 | O=C(/C=C/c1ccc2ccccc2n1)c1ccncc1 | 1.22 | 1.35 | 0.05 | 1.12 | 0.62 | 0.59 | 0.02 | 2.02 | 2.08 | 1.05 | 4.53 | -0.52 | 0.27 | -1.09 | 0.7 | 0.7 | 0.37 | 4.4 | 4.06 | 2.67
4 | Cc1cc(Nc2ncnc3ccc(-c4ccc(CNCCS(C)(=O)=O)o4)cc23)ccc1Oc1ccn2ncnc2c1 [HER2-Inhibitor-1] | 2.52 | 0.97 | 1.31 | 1.08 | 0.71 | 0.3 | 0.98 | 2.32 | 2.21 | 1.79 | 2.59 | 0.24 | 0.79 | 0.49 | 0.37 | 0.76 | 1.21 | 4.39 | 1.57 | 0.72
5 | Cn1ncc(Cl)c1-c1cc(C(=O)N[C@H](CN)Cc2cccc(F)c2)sc1Cl | 0.79 | 0.75 | 0.77 | 0.1 | 0.54 | 0.15 | 0.41 | 0.69 | 1.31 | 0.56 | 0.37 | -0.08 | 0.33 | 0 | 0.16 | 0.15 | -0.04 | 0.42 | 0.52 | 0.2
6 | S=C(NCc1ccc2c(c1)OCO2)N1CCN(c2ncnc3c2oc2ccccc23)CC1 [Amuvatinib (MP-470)] | 1.62 | 1.4 | 1.01 | 0.5 | 0.84 | 0.42 | 1.04 | 1.09 | 0.42 | 1.14 | 0.86 | -2.11 | 0.55 | 0.66 | 0.56 | 0.69 | 0.68 | -0.04 | 0.39 | 0.47
7 | CC1(COc2ccc3c(c2)ncn3-c2ccc3cccc(N4CCC(N)CC4)c3n2)COC1 | 1.84 | 0.86 | 0.41 | 0.93 | 3.44 | 7.9 | 0.2 | 3.47 | 11.5 | 0.58 | 16.4 | 0.52 | 0.13 | 1.74 | 7.81 | 0.06 | 8.62 | 9.74 | 3.29 | 0.23
8 | C#Cc1cccc(Nc2ncnc3cc(OC)c(OCCCCCCC(=O)NO)cc23)c1 | 0.24 | 0.19 | 0.52 | 0.06 | -0.47 | 0.22 | 0.79 | 0.57 | 1.05 | 0.31 | 2.9 | 1.18 | -0.05 | 2.33 | 0.11 | 0.09 | 1.73 | 5.97 | 1.01 | 0.37
9 | N#Cc1ccc2[nH]c(O)c(-c3ccc(CN4CCOCC4)cn3)c2c1 | -0.18 | 0.88 | 1.33 | 0.3 | -0.02 | 0.56 | 0.82 | 1.04 | -0.04 | 0.51 | 1.77 | -0.01 | 0.4 | 2.43 | 0.48 | 0.53 | 1.1 | 1.83 | -0.4 | 2.66
10 | Cn1cc(-c2ccc3c(c2)CCN3C(=O)Cc2cccc(C(F)(F)F)c2)c2c(N)ncnc21 | 1.46 | -0.42 | 0.15 | 9.43 | 3.52 | 0.54 | 0.74 | 1.06 | 3.86 | 0.57 | 4.4 | 2.71 | 0.45 | 0.39 | 0.12 | 0 | 0.95 | 2.08 | 1.08 | 1.28
11 | CC#CC(=O)N1CCC[C@H]1c1nc(-c2ccc(C(=O)Nc3ccccn3)cc2)c2c(N)nccn12 [Acalabrutinib (ACP-196)] | 0.82 | 0.94 | 1.14 | 0.05 | 0.39 | 0.4 | 0.04 | 0.89 | 0.57 | 0.74 | 1.09 | 0.55 | 0.39 | -0.37 | 0.24 | 0.4 | 0.38 | 0.89 | 1.22 | 0.5
12 | CCCCNc1ncc(C(=O)NCc2ccc(-n3ccnc3)cc2)c(NC2CCC(O)CC2)n1 (stereo not given) | 2 | 9.72 | 1.49 | 0.72 | 10.2 | 4.54 | 0.76 | 4.03 | 7.7 | 1.08 | 12.4 | 0.46 | 0.27 | 2.82 | 5.72 | 1.85 | 4.77 | 9.02 | 2.91 | 0.89
